Source: PubChem
In the library only some 4.1% were active in any assay of this set; here they are far more common.
ssDAF12 agonist: S. stercoralis DAF-12 nuclear receptor activators, primary screen, cell-based, luminescence, HEK293, GRIP1 co-expression, lit1-tk-luc. HEK293 ssDAF-12/GRIP1 lit1-tk-luc reporter; % of 3 µM dafachronic acid response. Nuclear hormone receptor DAF-12 (Strongyloides stercoralis). AID 652126, 2013. activation, % at 6.8 µM. actives 1% (n = 370,000);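 active = activation above the mean over all tested compounds plus 3 SD, cut at about 0.9% in these data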
hcDAF-12 act: H. contortus DAF-12 nuclear receptor activators, primary screen, cell-based, luminescence, HEK293, lit1-tk-luc reporter. HEK293 hcDAF-12 lit1-tk-luc reporter; 0% DMSO, 100% Δ7-dafachronic acid. actives 1.4% (n = 370,000). activation, % at 6.8 µM. AID 652067, 2013;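 active = activation above the mean of all tested compounds plus 3 SD, cut at about 5.5% in these data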
DAX1 inh-1: DAX1 (NR0B1) inhibitors, primary screen, cell-based, HEK293, Gal4-DAX1, luciferase luminescence. HEK293 Gal4-DAX1 luciferase reporter. Nuclear receptor subfamily 0 group B member 1 (Homo sapiens), P51843. actives 0.99% (n = 340,000). inhibition, % at 6.75 µM;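 active = inhibition above the mean over all tested compounds plus 3 SD, cut at about 4.2% in these data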;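 also: inhibition shows as a rise in luminescence from relieved DAX1 repression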
Target sequence (P51843 207-470 limits assumed): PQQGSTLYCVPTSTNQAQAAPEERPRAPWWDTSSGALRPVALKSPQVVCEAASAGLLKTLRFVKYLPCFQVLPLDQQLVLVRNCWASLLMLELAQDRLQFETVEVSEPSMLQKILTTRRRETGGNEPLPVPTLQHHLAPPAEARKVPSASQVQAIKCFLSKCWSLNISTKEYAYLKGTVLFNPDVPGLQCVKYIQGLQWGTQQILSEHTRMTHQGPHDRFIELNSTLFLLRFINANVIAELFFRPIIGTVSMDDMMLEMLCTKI
hgDAF12 agonist: H. glycines DAF-12 receptor agonists, primary screen, cell-based, luminescence, HEK293, GAL4 fusion, UAS-luciferase; Nuclear hormone receptor DAF-12 (Heterodera glycines), GAL4 fusion; AID 687014, 2013; actives 1.8% (n = 370,000); HEK293 GAL4-hgDAF12 UAS-luciferase reporter, agonist luminescence; normalized to butyrate control; activation, % at 6.8 µM;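 active = activation above a cutoff set at the mean of all screened compounds plus 3 SD, cut at about 10% in these data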
DAX1 inh-2: DAX1 (NR0B1) inhibitors on StAR promoter, primary screen, cell-based, luminescence, SF-1 (NR5A1), full-length DAX-1. HEK293T StAR-luciferase reporter, SF-1/DAX-1 repression relief. inhibition, % at 6.8 µM. actives 1.1% (n = 370,000);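 active = inhibition above the mean over all tested compounds plus 3 SD, cut at about 3.6% in these data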;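 also: higher inhibition means more luminescence from relief of DAX-1 repression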
Hits are given with their value; – = inactive; · = no result given.

SMILES | ssDAF12 agonist | hcDAF-12 act | DAX1 inh-1 | hgDAF12 agonist | DAX1 inh-2
Cc1onc(-c2ccccc2)c1C(=O)N1CCCc2ccccc21 | 1.0 | – | – | – | –
COc1ccc(CCN2CC(=O)NC(=O)C2)cc1OC | – | – | – | – | –
CC1CCC/C(=C\Nc2ccc(O)cc2)C1=O (stereo not drawn) | – | – | – | – | –
CCNc1nc(NCC)n2c(SCC(=O)Nc3ccccc3OC(F)F)nnc2n1 | – | – | – | – | –
CCOC(=O)N[C@H](C(=O)N1CCC[C@H]1C(=O)NCc1ccccc1)C(C)C | – | – | · | – | –
Cc1nc2ccc(NC(=O)C3COc4ccccc4O3)cc2s1 (stereo not drawn) | – | – | – | 12 | –
COc1ccc(-c2nc3ccccc3o2)cc1OC | – | – | – | – | –
CC(=O)Nc1cccc(OCC(=O)Nc2sccc2C(N)=O)c1 | – | – | – | 12.2 | –
Cc1cccc(C)c1NC(=O)C(c1ccncc1)n1c(=O)c(-c2ccco2)nc2ccccc21 (stereo not drawn) | 2.1 | – | · | – | –
CC(C)C[C@@H](CN1CCCC1CN1C(=S)NC[C@@H]1Cc1ccc(O)cc1)N1C[C@H](Cc2ccccc2)N(CC2CCCCCC2)C1=S (stereo partly drawn) | – | – | – | – | –
CC(C)C[C@@H](CN1CCCC1CN1C(=S)NC[C@@H]1Cc1ccccc1)N1C[C@H](Cc2ccc(O)cc2)N(CCc2ccccc2)C1=S (stereo partly drawn) | – | – | · | – | –
CC(C)n1nnnc1C1c2ccccc2C(=O)N1Cc1cccc(F)c1 (stereo not drawn) | – | – | · | – | 3.8
COc1ccc(NC(=O)C(=S)NC2CCCCC2)cc1 | – | – | – | 12 | –
COC(=O)c1ccc(Cn2nnc3c(=O)[nH]c(C4CCCN(S(=O)(=O)c5ccc(C)cc5)C4)nc32)cc1 (stereo not drawn) | – | 5.6 | – | – | –
COCCN1C(=O)C2=C(C1=O)C1N(C)c3ccccc3[C@@]13C[C@@H](CO)N(S(=O)(=O)c1ccc(OC)cc1)C3=N2 (stereo partly drawn) | – | – | · | – | –
O=C(N/N=C\CCc1ccccc1)c1ccco1 | – | – | – | 13 | –
COc1ccc(NC(=O)NCCN2C(=O)C3C4C=CC(C4)C3C2=O)cc1 (stereo not drawn) | – | – | 6.0 | – | –
COc1cc(NC(=O)c2nnn(Cc3ccc(SC)cc3)c2N)cc(OC)c1 | – | – | 4.2 | – | –
Cc1ccc(NC(=O)c2cc(=O)c3ccccc3o2)cc1S(=O)(=O)N1CCCCC1 | – | – | – | – | –
COc1ccccc1NC(=S)NNC(=O)c1nn(C)c(C)c1Cl | – | – | – | – | –
O=C(OCc1csc(-c2ccccc2)n1)c1cccs1 | – | – | – | – | –
COc1cc(NC(=S)NCCc2ccccc2)c(OC)cc1NC(=O)C(C)C | 1.9 | – | – | – | –
Oc1ccc(N=Nc2ccccc2)o1 | 4.4 | – | – | – | –
O=C(C=Cc1cccc(O)c1)c1ccccc1O | – | – | – | 12 | –
O=C(OCC(=O)N1CCc2ccccc2C1)c1ccc(F)cc1Cl | – | – | – | 10.9 | –
SMILES | ssDAF12 agonist | hcDAF-12 act | DAX1 inh-1 | hgDAF12 agonist | DAX1 inh-2
O=C(Nc1cccc(C(F)(F)F)c1)c1csc([C@@H]2C[C@H](O)[C@@H](CO)O2)n1 | – | – | · | – | –
COc1ccccc1C(=O)Nc1nc2cc3c(cc2s1)OCO3 | – | – | – | 12.3 | –
CC1CCc2nn(CC(=O)N3CCCCCC3)cc2C1 (stereo not drawn) | – | – | – | – | –
c1ccc(-c2nc3ccccc3nc2-c2ccc(CN3CCC4(CC3)CNc3ccccc34)cc2)cc1 | – | – | · | – | –
CNS(=O)(=O)c1cn(CC(=O)NCc2ccc(OC)cc2)cc1S(=O)(=O)NC | – | – | – | – | –
COc1c(OC(C)=O)ccc(/C=C/c2ccc3cccc(OC)c3n2)c1[N+](=O)[O-] | – | – | – | – | –
C[N+]1(C)[C@H]2CC[C@H]1CC(OC(=O)C(O)c1ccccc1)C2 (stereo partly drawn) | – | – | · | – | –
COc1cc2c(cc1NC(=O)C(C)N1CCN(S(=O)(=O)c3ccccc3[N+](=O)[O-])CC1)oc1ccccc12 (stereo not drawn) | – | 6.0 | – | – | –
CC1(C(=O)Nc2ccccc2Br)CCN1C(=O)Cc1ccc(Cl)cc1Cl (stereo not drawn) | – | – | · | – | –
CC1=NC2=CC=CC3=NC(C(Cl)(Cl)Cl)=NC(=N1)N23 | – | – | · | – | –
COc1cc(O)cc2occ(-c3ccc(O)cc3)c(=O)c12 | – | – | – | – | –
O=C1c2ccccc2C(=O)N1CC(O)CN1CCOCC1 (stereo not drawn) | 3.9 | – | – | – | –
CN1CCN(c2ccncc2S(=O)(=O)N2CCCCC2)CC1 | – | – | 4.9 | – | –
COc1ccc(CN(C)C[C@H]2OCCCC[C@@H](C)Oc3ccc(NC(=O)c4ccccc4)cc3C(=O)N([C@H](C)CO)C[C@@H]2C)cc1 | – | – | – | – | –
CCOc1ccc(NC(=O)/C=C/c2ccccc2)c([N+](=O)[O-])c1 | – | – | – | – | –
C(=NOCc1ccccc1)c1ccncc1 | – | – | – | – | –
Cc1ccc(-c2nc3ccccc3s2)cc1NC(=O)c1cc(-n2cnnc2)ccc1Cl | – | – | – | 10 | –
COc1ccc(/C=C2\Cc3ccccc3C2=O)cc1OC | – | – | – | – | –
O=C(CN(C(=O)CSc1nc2ccccc2o1)c1cccc(F)c1)NC1CCCCC1 | – | – | – | – | –
O=S(=O)(Nc1ccc(O)c2ccccc12)c1cccs1 | – | 6.7 | – | – | –
O=C(Nc1nc2ccccc2[nH]1)c1ccccc1F | – | – | – | – | –
COc1ccccc1S(=O)Cc1ccc(C(=O)NC2CCCC2)o1 (stereo not drawn) | – | – | 5.5 | – | –
CN(c1cc(Cl)c2c(c1)OCO2)c1cc2c(c3c1ccn3C)C1CCC2C1 (stereo not drawn) | – | – | · | – | –
CCOc1ccc(C2N(c3cc(Cl)ccc3OC)C(=O)C3CCCN32)cc1OC (stereo not drawn) | – | – | 5.4 | – | –
CCc1n[nH]c(=S)n1/N=C/c1ccc2c(c1)OCO2 | – | – | 4.8 | – | –
O=C1c2ccccc2C(=O)C1c1ccncc1 | – | 5.6 | – | – | 4.0
Cc1ccc(C(=O)C2CCN(CC(=O)N(C)C3CCCCC3)CC2)cc1 | – | – | · | – | –
